From PubChem BioAssay
In the library only some 0.96% were active in any assay of this set; here they are far more common.
TRPV1 PAM: enhances activation of the human vanilloid receptor TRPV1; Q8NER1; TRPV1-expressing cells, Fluo-8 calcium influx, capsaicin EC20 potentiation; potentiation, % at 8.33 µM; 0.02% of 320,000 active; AID 540277; in the data active = potentiation above about 80%; inconclusive = between about 30% and that limit
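Fluo-8 calcium influx in TRPV1-expressing cells, kinetic read (ex 480/em 520 nm). Compound added and read 3 min for agonist activity, followed by capsaicin at EC20 final and 2 min further read for enhancement.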
TRPML1 blocker: inhibitors of human TRPML1 channel. AID 624415. TRPML1-inducible cells, Ca2+ dye fluorescence, FDSS; hits give low values; inhibition of EC80 agonist-evoked calcium signal. 0.02% of 390,000 active. activity change, negative = inhibition, % (test concentration not listed); in the data active = activity change below about -50%; inconclusive = between about -30% and that limit;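 also: stimulus is agonist 54-4 at its EC80 concentration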
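Calcium fluorescence in TRPML1-DL cells induced overnight with Tet: a 110 s read after compound pin addition, then a 110 s antagonist read after challenge with 54-4 at 4 uM final (EC80).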
TRHR agonist: agonists of human TRH receptor | activation, % at 2 µM | P34981 | 0.18% of 360,000 active | TRHR cells, calcium flux fluo-8, FDSS agonist mode | AID 493084; in the data active = activation above about 30%
Target sequence (P34981 whole entry, looked up): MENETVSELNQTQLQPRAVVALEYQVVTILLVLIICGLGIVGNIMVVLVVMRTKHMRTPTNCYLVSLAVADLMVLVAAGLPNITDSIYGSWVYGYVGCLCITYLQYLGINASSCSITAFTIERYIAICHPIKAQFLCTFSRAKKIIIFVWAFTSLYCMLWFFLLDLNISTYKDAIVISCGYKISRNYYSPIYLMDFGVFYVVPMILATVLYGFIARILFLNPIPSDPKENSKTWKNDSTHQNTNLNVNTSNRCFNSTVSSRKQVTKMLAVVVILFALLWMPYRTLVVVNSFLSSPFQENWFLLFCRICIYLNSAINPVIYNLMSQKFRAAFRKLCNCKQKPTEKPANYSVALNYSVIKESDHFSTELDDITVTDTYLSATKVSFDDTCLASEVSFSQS
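Read-out: compound-evoked intracellular calcium rise in TRHR cells, fluo-8 dye, kinetic FDSS fluorescence at 1 s/cycle following a 10-cycle baseline. Cells cultured overnight before dye loading (30 min–1.5 h, RT).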
TRHR enhancer: allosteric enhancers of human TRH receptor; AID 493056; TRHR cells, fluo-8 calcium fluorescence, EC20 TRH enhancement; P34981; 0.66% of 360,000 active; enhancement, % at 2 µM; in the data active = enhancement above about 30%
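TRHR-expressing cells loaded with fluo-8 calcium dye were read kinetically (ex 480/em 530) during compound addition, then stimulated with an EC20 of TRH (10 nM final). Enhancement of the Gq-mediated intracellular calcium response was scored.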
TRPML1 agonist: agonists of human TRPML1 channel | Q9GZU1 | TRPML1-expressing cells, Ca2+ dye fluorescence, FDSS | activation, % (no concentration beside the values) | 0.12% of 410,000 active | AID 624414; in the data active = activation above about 50%; inconclusive = mostly about 30% to 49%
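Tet-induced TRPML1-DL cells, 1,500 per well, cultured overnight, were loaded with a no-wash Ca2+ dye for 45–90 min. Calcium fluorescence was recorded on the FDSS for 110 s after compound addition, before the EC80 agonist (4 uM 54-4) was added.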
TRPV1 ag: agonists of human vanilloid receptor 1 (TRPV1) | activation, % at 8.33 µM | AID 540275 | TRPV1-expressing cells, Fluo-8 calcium influx, agonist mode | Q8NER1 | 0.19% of 320,000 active; in the data active = activation above about 80%; inconclusive = between about 30% and that limit
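Fluo-8 calcium influx in TRPV1-expressing cells, kinetic read (ex 480/em 520 nm). Compound added and read 3 min for agonist activity, followed by capsaicin at EC20 final and 2 min further read for enhancement.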
Of the large screens only hits and unclear results are named; the others gave an inactive call.

NCCCN(Cc1ccc(Cl)cc1)c1ccc(Br)cn1	none (no result: TRPV1 PAM, TRPML1 blocker, TRHR agonist, TRHR enhancer, TRPV1 ag)
O=C(NC(NC(=S)N1CCOCC1)C(Cl)(Cl)Cl)c1ccc(Cl)cc1 (stereo not given)	TRPML1 blocker inconclusive, TRPV1 ag 83
COc1ccc(C2Nc3ccccc3C(=O)N2Cc2ccco2)cc1 (stereo not given)	none (no result: TRPV1 PAM, TRPML1 blocker, TRHR agonist, TRHR enhancer, TRPV1 ag)
CC(=O)c1c(C)[nH]c(C(=O)Nc2cc(F)ccc2C)c1C	none
Cc1ccc(NC(=O)COc2ccccc2)cc1Cl	TRPV1 ag inconclusive
CC(C)(C)OC(=O)NCc1nnc(-c2cc3ccccc3[nH]2)o1	none (no result: TRPV1 PAM, TRPML1 blocker, TRPML1 agonist, TRPV1 ag)
CC1CCN(C(=O)CSc2nc3ccccc3c(=O)n2Cc2ccc3c(c2)OCO3)CC1	TRPV1 ag 82
CN(Cc1ccccc1)C(=S)NC(=O)c1cccs1	TRHR enhancer 44
N#CCc1nc2ccc(S(=O)(=O)N3CCOCC3)cc2s1	TRHR agonist 34.9
CN(C)C(=O)COc1ccccc1C(=O)OCC(=O)N(CCC#N)c1ccccc1	none (no result: TRPV1 PAM, TRPML1 blocker, TRHR agonist, TRHR enhancer, TRPV1 ag)
NC(=O)c1c(NC(=O)c2ccccc2Cl)sc2c1CCC2	TRHR enhancer 35.7
CCCCCCCn1ccc(=N)cc1	none
CC(=O)N1CCC(N(Cc2ccco2)C(=O)Nc2ccc(Br)cc2F)CC1	TRHR enhancer 41 (no result: TRPV1 PAM, TRPV1 ag)
CCC(=O)N/N=C/c1ccc(-c2ccc([N+](=O)[O-])cc2)o1	none
CC(=O)Nc1cccc(C(=O)/C=C/c2ccc(N(C)C)cc2)c1	TRPML1 blocker inconclusive, TRHR agonist 153, TRPML1 agonist 72, TRPV1 ag 80
O=C(Nc1ccc(Cl)cc1)c1csc(-c2ccccc2)n1	TRPV1 ag 81
CCOC(=O)c1ccc(-c2ccc(/C=C(\C#N)c3nc4ccc(C)cc4[nH]3)o2)cc1	TRHR agonist 120, TRPML1 agonist 51 (no result: TRPV1 PAM, TRPV1 ag)
CC(C)CCNC(=O)C1CCN(Cc2cccc(OCc3ccccc3)c2)CC1	TRPV1 ag 91.7
CC(=O)NNc1ncnc2c1cnn2-c1ccc(C)cc1	none
CC(=O)N(O)c1ccc(/C=C2\C=Cc3ccccc32)cc1	none (no result: TRPV1 PAM, TRPML1 blocker, TRHR agonist, TRHR enhancer, TRPV1 ag)
Cc1ccc(NC(=O)Cn2cc(S(=O)(=O)N3CCCC3)c(S(=O)(=O)N3CCCC3)c2)cc1F	TRHR enhancer 32 (no result: TRPV1 PAM, TRPV1 ag)
CCOC(=O)CSc1nc2ccccc2n1CC(=O)NC(C)(C)C	TRHR enhancer 30.4
OC(CN1CCCCC1)c1ccccc1 (stereo not given)	none (no result: TRPV1 PAM, TRPML1 blocker, TRHR agonist, TRHR enhancer, TRPV1 ag)
CN1C(=O)Cc2cc([S+](=O)([O-])N3CCN([S+](=O)([O-])c4c(F)cccc4F)CC3)ccc21	none (no result: TRPV1 PAM, TRPML1 blocker, TRPML1 agonist, TRPV1 ag)
CCCCN(C(=O)c1ccc(S(=O)(=O)N(C)C)cc1)c1ccccc1	TRPML1 agonist 81
NS(=O)(=O)c1ccc(CCNC(=O)C(=O)c2cn(CC(=O)N3CCOCC3)c3ccccc23)cc1	TRHR enhancer 34
O=C(C[N+]12CN3CN(CN(C3)C1)C2)c1ccc(Br)cc1	none (no result: TRPV1 PAM, TRPML1 blocker, TRHR agonist, TRHR enhancer, TRPV1 ag)
NCCCN(Cc1ccc(Cl)c(Cl)c1)c1ccc(Br)cn1	none (no result: TRPV1 PAM, TRPML1 blocker, TRHR agonist, TRHR enhancer, TRPV1 ag)
COc1ccc(CNC(=O)Nc2ccc([N+](=O)[O-])cc2)cc1	none (no result: TRPV1 PAM, TRHR agonist, TRHR enhancer, TRPV1 ag)
CCOC(=O)[C@H]1[C@H]2COc3ccc(C)cc3[C@@H]2N2C(=O)c3cc(F)c(F)cc3NC(=O)[C@@]12C	TRPV1 ag 81
CCC(c1nnnn1Cc1ccccc1)N(Cc1ccccc1)Cc1cc2cc(C)ccc2[nH]c1=O (stereo not given)	none (no result: TRPV1 PAM, TRPML1 blocker, TRHR agonist, TRHR enhancer, TRPV1 ag)
Cc1cc2c(n1-c1ccc(C(=O)NCc3ccc(OC(C)C)cc3)cc1)CCCC2	none (no result: TRPV1 PAM, TRPV1 ag)
COCCCn1c(=S)[nH]c2c(sc3ccccc32)c1=O	TRHR enhancer 32
COc1cc(/C=C(\C#N)c2ccccn2)cc(OC)c1O	TRHR agonist 47
CCSC1=NSC2=NC(=O)/C(=C\c3coc4ccccc4c3=O)C(=N)N12	TRHR agonist 179, TRHR enhancer 52, TRPML1 agonist 77
COc1ccc(NC(=O)C(OC(=O)CNC(=O)c2ccccc2)c2ccccc2)cc1Cl (stereo not given)	none (no result: TRPV1 PAM, TRPML1 blocker, TRPML1 agonist, TRPV1 ag)
O=C(c1c(F)c(F)c(F)c(F)c1F)N1CCN(c2cccc(C(F)(F)F)c2)CC1	TRHR enhancer 30.7
CCOc1ccc(C(=O)NCCc2sc(-c3cccc(F)c3)nc2C)cc1OCC	none (no result: TRPV1 PAM, TRPV1 ag)
CC(=O)N1C(c2ccccc2O)C[C@]2(C)CC(=O)NC12 (stereo not given in full)	TRHR enhancer 36
COC(=O)c1cc(F)c(S(=O)(=O)N2CCN(S(=O)(=O)c3ccc4c(c3)OCCO4)CC2)cc1F	none (no result: TRPV1 PAM, TRPML1 blocker, TRPML1 agonist, TRPV1 ag)
